Among the test systems are NCI-H23 lung; NCI-H226 lung; NCI-H322M lung; HOP-62 NSCLC; NCI-H460 lung; HOP-92 NSCLC; NCI-H522 lung; A549/ATCC NSCLC; 786-0 renal; COLO 205 colon.
Common to all, as to experiment: NCI-60 one-dose screen, 48 h (100 = growth as untreated, 0 = no growth, -100 = all killed)
Common to all, as to conditions: 10 µM

Molecules are shown by their SMILES. This is part of a sample that, as a whole, favours compounds with a hit. Of some 83,000 tested, about 20% had one in any assay.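 Step 1: grow cells in 96-well plates. Step 2: add test compound at a single concentration. Step 3: incubate 48 h. Step 4: record percent growth.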 A number with no mark means an inactive call. The source made the active and inactive calls. The calls were made as follows: active = growth percent below 10; inactive = the rest.

In the case of `CCc1nn2c(-c3cc(OC)c(OC)c(OC)c3)c(-c3cc(OC)c(OC)c(OC)c3)nc2s1`, the growth was 87.9% with NCI-H23 lung; 92% in the assay with NCI-H226 lung; 81.6% in the assay with NCI-H322M lung; 40.8% with HOP-62 NSCLC; 97.1% in the assay with NCI-H460 lung; -15.2% (active) with HOP-92 NSCLC. The growth is 46% in the assay with NCI-H522 lung, 86% in the assay with A549/ATCC NSCLC, 58.6% with 786-0 renal and 94.9% in the assay on COLO 205 colon.

As to `Cc1cn(C(=O)/C(Cl)=C(/Cl)C(=O)O)c2ccccc12`, the growth is 96.7% with NCI-H23 lung; 97.6% in the assay on NCI-H226 lung; 128% in the assay with NCI-H322M lung; 88% in the assay with HOP-62 NSCLC; 114% in the assay on NCI-H460 lung; 80.4% in the assay with HOP-92 NSCLC. Also, the growth in the assay on NCI-H522 lung is 110%; in the assay on A549/ATCC NSCLC it was 111%; in the assay with 786-0 renal it was 116%; with COLO 205 colon it was 91.7%.

For the compound `O=C(NCCCl)c1cc(Cl)cc(Cl)c1`, the growth in the assay with NCI-H23 lung was 103%; in the assay on NCI-H226 lung, 102%; with NCI-H322M lung it was 98.2%; in the assay with HOP-62 NSCLC, 109%; in the assay with NCI-H460 lung, 113%; in the assay on HOP-92 NSCLC it was 109%. Also, the growth in the assay with NCI-H522 lung was 92.8%; in the assay with A549/ATCC NSCLC, 90.7%; in the assay with 786-0 renal it was 102%; in the assay with COLO 205 colon, 112%.

For `CCCCCCCCCCCCCCCCCBr`, the growth in the assay on NCI-H23 lung is 106%; in the assay on NCI-H226 lung it was 94.9%; in the assay on NCI-H322M lung it was 94.6%; with HOP-62 NSCLC, 104%; in the assay with NCI-H460 lung, 106%; with HOP-92 NSCLC it was 98.8%. Further, the growth with NCI-H522 lung was 98.4%; in the assay on A549/ATCC NSCLC it was 108%; with 786-0 renal, 104%; in the assay with COLO 205 colon, 106%.

As to `C(=C\c1nc2ccccc2s1)/c1ccc(N2CCOCC2)s1`, the growth with NCI-H23 lung was 78%; with NCI-H226 lung, 89.4%; in the assay on NCI-H322M lung it was 79.7%; with HOP-62 NSCLC, 118%; in the assay on NCI-H460 lung, 80.7%; with HOP-92 NSCLC, 93%. The growth is 64.2% with NCI-H522 lung, 83.3% in the assay with A549/ATCC NSCLC, 82.5% with 786-0 renal and 94.8% with COLO 205 colon.

As for `COc1ccc(NC(=O)CCn2cnc3c(cc(-c4ccccc4)n3-c3ccccc3)c2=O)cc1`, the growth in the assay on NCI-H23 lung was 85.8%; in the assay with NCI-H226 lung it was 88.8%; in the assay on NCI-H322M lung it was 109%; in the assay on HOP-62 NSCLC it was 11.2%; in the assay on NCI-H460 lung, 91.8%; in the assay on HOP-92 NSCLC, 69.1%. The growth in the assay on NCI-H522 lung is 45.1%; in the assay on A549/ATCC NSCLC, 85.8%; with 786-0 renal it was 88.7%; with COLO 205 colon, 114%.

`CC1(C)CNC(=O)N1`: the growth with NCI-H23 lung was 104%; with NCI-H226 lung, 92.8%; in the assay with NCI-H322M lung, 109%; in the assay on HOP-62 NSCLC, 92.6%; in the assay on NCI-H460 lung, 106%; in the assay on HOP-92 NSCLC, 87%. Moreover, the growth in the assay on NCI-H522 lung was 83.9%; in the assay on A549/ATCC NSCLC, 93.3%; in the assay with 786-0 renal it was 94.3%; with COLO 205 colon, 101%.

For the compound `COc1ccc(COC(=O)CC(C)C)cc1`, the growth in the assay with NCI-H23 lung was 93.1%; with NCI-H226 lung, 95.1%; in the assay with NCI-H322M lung, 101%; with HOP-62 NSCLC, 106%; in the assay on NCI-H460 lung, 108%; with HOP-92 NSCLC, 99%. The growth is 79.1% with NCI-H522 lung, 89.5% with A549/ATCC NSCLC, 94.4% in the assay with 786-0 renal and 109% with COLO 205 colon.

In the case of `COc1ccc(C(=O)/C=C/c2cc(-c3ccc(OC)c(OC)c3)n[nH]2)cc1OC`, the growth is 8.17% (active) in the assay on NCI-H23 lung; 58% with NCI-H226 lung; -13.5% (active) with NCI-H322M lung; -33.5% (active) in the assay with HOP-62 NSCLC; -42.2% (active) in the assay on NCI-H460 lung; -59.3% (active) in the assay on HOP-92 NSCLC. The growth in the assay with NCI-H522 lung is -89.4% (active); with A549/ATCC NSCLC, -12.8% (active); with 786-0 renal it was -64.2% (active); in the assay with COLO 205 colon, -60.7% (active).

In the case of `Nc1ccc(C2=CC(c3ccc(Cl)cc3)N3C=CSC3=N2)cc1` (stereo not given), the growth in the assay with NCI-H23 lung is -46.6% (active); in the assay with NCI-H226 lung, -71.4% (active); in the assay on NCI-H322M lung, -57.2% (active); in the assay on HOP-62 NSCLC it was -63.8% (active); in the assay with NCI-H460 lung, -6.81% (active); in the assay with HOP-92 NSCLC, -22.7% (active). Besides, the growth is -65.9% (active) in the assay with NCI-H522 lung, -39.3% (active) in the assay with A549/ATCC NSCLC, -90.9% (active) in the assay with 786-0 renal and -85.1% (active) in the assay with COLO 205 colon.

Consider `COc1ccc(S(=O)(=O)Nc2ccc(OCc3nnc(-c4ccc(Cl)cc4)o3)c(F)c2)cc1`, for which the growth in the assay on NCI-H23 lung was 43.4%; in the assay with NCI-H226 lung, 59.8%; with NCI-H322M lung, 80.2%; in the assay with HOP-62 NSCLC it was 74.4%; in the assay on NCI-H460 lung, 59.4%; in the assay on HOP-92 NSCLC, 60.6%. The growth with NCI-H522 lung was 43.4%; with A549/ATCC NSCLC, 47.4%; in the assay with 786-0 renal, 67.8%; with COLO 205 colon, 89.2%.

As for `O=c1[nH]c(=O)n(C2C[C@@H](O)[C@@H](CO)O2)cc1F` (stereo not given in full), the growth was 15.9% in the assay with NCI-H23 lung; 50.4% in the assay with NCI-H226 lung; 57.6% in the assay on NCI-H322M lung; 27.7% in the assay on HOP-62 NSCLC; 6.58% (active) in the assay on NCI-H460 lung; 38.9% in the assay on HOP-92 NSCLC. Also, the growth with NCI-H522 lung was 20.1%; with A549/ATCC NSCLC it was 22.2%; in the assay on 786-0 renal it was 8.75% (active); with COLO 205 colon, 36.7%.

In the case of `c1ccc(CC(NCCNC(Cc2ccccc2)c2ccccc2)c2ccccc2)cc1` (stereo not given), the growth in the assay on NCI-H23 lung was 25%; with NCI-H226 lung, 38%; in the assay with NCI-H322M lung it was 66.2%; in the assay on HOP-62 NSCLC it was 61.1%; with NCI-H460 lung it was -13.9% (active); in the assay on HOP-92 NSCLC, -9.41% (active). Further, the growth with NCI-H522 lung is -40.5% (active); in the assay with A549/ATCC NSCLC, 36.8%; in the assay on 786-0 renal, 35.9%; in the assay with COLO 205 colon it was -59.5% (active).

Regarding `O=C/C=C/c1ccc([N+](=O)[O-])cc1Cl`, the growth in the assay on NCI-H23 lung was 94%; in the assay on NCI-H226 lung it was 108%; in the assay with NCI-H322M lung, 89.1%; in the assay with HOP-62 NSCLC, 99.9%; in the assay with NCI-H460 lung, 112%; with HOP-92 NSCLC, 95.1%. For the same compound, the growth was 89.5% in the assay with NCI-H522 lung, 98.7% in the assay with A549/ATCC NSCLC, 105% in the assay on 786-0 renal and 108% with COLO 205 colon.

These data come from PubChem BioAssay (NCI).
